Test [1] in a line: qHTS assay to identify small molecule antagonists of the sonic hedgehog signaling (Shh) pathway (AID 1259369; calls by dose curve; note: nearly all actives have a fitted effect of over 45% in size; note: potency is the fitted concentration of half-maximal effect). A digest of the protocol: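 Screening used 3T3Gli1-Luc cells at 2,000 per well, compounds delivered in DMSO, and conditioned medium as agonist stimulus; plates incubated 24hr at 37 C and 5% CO2 before a 30min luciferase step.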
In general terms: In qHTS, concentration-response curves come from the screen itself.

Test [2] addresses Estrogen receptor beta (Homo sapiens) (UniProt Q92731). The test can be described thus: qHTS assay to identify small molecule agonists of the estrogen receptor beta (ER-beta) signaling pathway (AID 1259377; active = well fitted activation curve with a large enough effect in the signal ratio in the repeat runs, not every such curve was filed as active; the % refers to the signal ratio). A digest of the protocol:
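qHTS in ER-beta-UAS-bla HEK293T cells: 6 hr settling, then 16 hr compound at 37C, then LiveBLAzer substrate 2 h at RT before fluorescence reading.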

The target is the same in test [3]. Briefly: qHTS assay to identify small molecule antagonists of the estrogen receptor beta (ER-beta) signaling pathway (AID 1259378; active = well fitted inhibition curve with a large enough effect in the signal ratio in the repeat runs, not every such curve was filed as active; the % refers to the signal ratio). The procedure, abridged: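 ER-beta-UAS-bla HEK293T (GripTite) cells in 2% charcoal-stripped FBS medium were preincubated 6 hr at 37C, dosed with compound, then stimulated with 1 nM E2 (final) for 16 hr; beta-lactamase reporter read by B/G FRET fluorescence after 2 hr substrate loading.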

The nature of test [4]: qHTS assay to identify small molecule agonists of the androgen receptor (AR) signaling pathway in the presence of an antagonist - cell viability counter screen (AID 1259379).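 Note: MDA-kb2 human breast cancer cells carrying an MMTV luciferase reporter; series mostly up to about 92 µM; nearly all actives have a fitted effect of over 25% in size.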 A digest of the protocol:
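In MDA-kb2 cells (human breast carcinoma, MMTV-luciferase), compounds at 15 concentrations plus 3.0uM nilutamide; 16 hr, 37C, 0% CO2; CellTiter-Fluor fluorescence read for viability.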

A short description of test [5]: qHTS assay to identify small molecule agonists of the estrogen receptor beta (ER-beta) signaling pathway - cell viability counter screen (AID 1259380). Note: nearly all actives have a fitted effect of over 30% in size. The procedure, abridged:
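Viability of ER-beta-UAS-bla HEK293T cells was determined by CellTiter-Glo luminescence following 16 hr treatment with test compounds at 37C.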

Test [6] is described as follows: qHTS assay to identify small molecule agonists or antagonists of the thyroid stimulating hormone receptor (TSHR) signaling pathway - wild type cell line counter screen (AID 1259384; calls by dose curve). A digest of the protocol:
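Wild-type HEK293 cells were plated 18 h at 37 C/5% CO2, pin-dosed with compound plus Ro20-1724 medium, held 30 min at room temperature, then given cAMP-d2 and anti-cAMP-cryptate; fluorescence was read after 1 h. Fifteen concentrations, triplicate.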

The target in test [7] is Thyrotropin receptor (Homo sapiens) (UniProt P16473). Briefly: qHTS assay to identify small molecule antagonists of the thyroid stimulating hormone receptor (TSHR) signaling pathway (AID 1259385; calls by dose curve; note: nearly all actives have a fitted effect of over 20% in size). The procedure, abridged:
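TSHR-HEK293 cells were plated and held 18 h at 37C/5% CO2, then given compound plus Ro20-1724 and stimulated with TSH at 1.5 ng/mL final. After 30 min at room temperature, cAMP was detected with cAMP-d2/anti-cAMP-cryptate (1 h) by fluorescence.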

Test [8] can be described thus: qHTS assay to identify small molecule agonists of the estrogen receptor alpha (ER-alpha) signaling pathway in the presence of an antagonist - cell viability counter screen (AID 1259386).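 Note: series mostly up to about 92 µM; cells exposed to compounds for 22 h at 37 °C before the viability read; nearly all actives have a fitted effect of over 30% in size.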 A digest of the protocol:
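Fluorescent CellTiter-Fluor viability signal from VM7Luc4E2 cells, with the reagent added during the final hour of a 22hr compound exposure at 37C in the presence of 10.0nM ICI-182,780.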

Test [9] addresses Progesterone receptor (Homo sapiens) (UniProt P06401). Briefly: qHTS assay to identify small molecule agonists of the progesterone receptor (PR) signaling pathway (AID 1346784; calls by dose curve; note: nearly all actives have a fitted effect of over 30% in size). A digest of the protocol:
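Fluorescence from LiveBLAzer B/G FRET substrate cleavage (2 hr, RT) reported PR activation in PR-UAS-bla HEK 293T cells treated 16 hr at 37C/5% CO2 with compounds; medium contained 2% charcoal-stripped FBS.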

Test [10] has the same target. The test can be described thus: qHTS assay to identify small molecule antagonists of the progesterone receptor (PR) signaling pathway (AID 1346795; active = well fitted inhibition curve with a large enough effect in the signal ratio in the repeat runs, not every such curve was filed as active; the % refers to the signal ratio). The procedure, abridged:
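Fluorescence intensity measured 2 hr after adding beta-lactamase FRET substrate to PR-UAS-bla HEK293T cells that had been co-treated 16 hr with compound and 1 nM R5020 (final concentration) in 2% charcoal-stripped FBS.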

Test [11] can be described thus: qHTS assay to identify small molecule antagonists of the progesterone receptor (PR) signaling pathway - cell viability counter screen (AID 1346798). Note: series mostly up to about 92 µM; nearly all actives have a fitted effect of over 50% in size. The procedure, abridged: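 CellTiter-Glo luminescence; PR-UAS-bla HEK293T, 3,000 cells/well; compound + R5020, 16 hr, 37C/5% CO2; 30 min RT before read.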
A short description of test [12]: qHTS assay to identify small molecule agonists of the progesterone receptor (PR) signaling pathway - cell viability counter screen (AID 1346799; calls by dose curve; note: nearly all actives have a fitted effect of over 45% in size). A digest of the protocol: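 In parallel with the beta-lactamase readout, cytotoxicity toward PR-UAS-bla HEK293T cells was measured by CellTiter-Glo luminescence following 16 hr compound incubation in 2% charcoal-stripped FBS medium.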

Test [13] in a line: qHTS assay to identify small molecule antagonists of the TGF-beta/Smad signaling pathway - cell viability counter screen (AID 1346824). Note: nearly all actives have a fitted effect of over 50% in size. The procedure, abridged:
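SBE-bla HEK 293T cells were plated overnight at 37 C, then given compounds in DMSO plus TGF-beta1 (added as 0.25 ng/mL solution) for 5 hr. After the bla read, CellTiter-Glo was added to the same wells and luminescence read after 30 min at room temperature.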

Test [14] is described as follows: qHTS assay to identify small molecule agonists of the TGF-beta/Smad signaling pathway - cell viability counter screen (AID 1346829). Note: top concentration of the series differs between compounds; nearly all actives have a fitted effect of over 45% in size. The procedure, abridged:
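SBE-bla HEK 293T cells plated overnight, compound exposure 5 hr at 37 C. Viability read in the same wells by CellTiter-Glo luminescence after 30 min at room temperature, following the beta-lactamase read.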

Test [15] in a line: qHTS assay to identify small molecule agonists of the TGF-beta/Smad signaling pathway (AID 1346859; active = well fitted activation curve with a large enough effect in the signal ratio in the repeat runs, not every such curve was filed as active; the % refers to the signal ratio; note: series mostly up to about 77 µM). A digest of the protocol: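 After overnight seeding, SBE-bla HEK 293T cells are dosed with compounds in DMSO and kept 5 hr at 37 C, 5% CO2. LiveBLAzer-type FRET substrate is then applied for 2 hr at room temperature.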
In test [16] the target is Thyrotropin-releasing hormone receptor (Homo sapiens) (UniProt P34981). Briefly: qHTS assay to identify small molecule antagonists of the thyrotropin-releasing hormone receptor (TRHR) signaling pathway (AID 1346877; active = well fitted inhibition curve with a large enough effect in the repeat runs, not every such curve was filed as active; note: series mostly up to about 51 µM). The procedure, abridged: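 In this cell-based calcium flux format, HEK293 cells expressing TRHR received test compound for 5 min before the agonist TRH (1 nM final). Dye loading lasted 2 h at 37 °C.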
Thyrotropin-releasing hormone receptor (Homo sapiens), sequence (P34981 whole entry, looked up): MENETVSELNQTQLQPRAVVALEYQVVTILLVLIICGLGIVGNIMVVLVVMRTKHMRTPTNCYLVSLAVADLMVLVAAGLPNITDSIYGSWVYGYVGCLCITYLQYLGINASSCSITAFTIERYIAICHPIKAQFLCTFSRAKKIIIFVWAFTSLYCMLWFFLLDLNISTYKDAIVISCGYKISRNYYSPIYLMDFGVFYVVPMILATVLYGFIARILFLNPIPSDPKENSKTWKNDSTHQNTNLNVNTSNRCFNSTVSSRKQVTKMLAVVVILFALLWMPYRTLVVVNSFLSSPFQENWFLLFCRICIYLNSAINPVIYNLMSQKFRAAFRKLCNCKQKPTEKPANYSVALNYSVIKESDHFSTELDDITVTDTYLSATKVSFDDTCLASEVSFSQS

The target is the same in test [17]. The test can be described thus: qHTS assay to identify small molecule agonists of the thyrotropin-releasing hormone receptor (TRHR) signaling pathway (AID 1346891; calls by dose curve; note: series mostly up to about 58 µM). The procedure, abridged:
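Compounds were tested as agonists at 15 concentrations, in triplicate, on TRHR-Hek293 cells; calcium-sensitive dye fluorescence was recorded for 3 min following addition.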

A short description of test [18]: qHTS assay to identify small molecule antagonists of the estrogen receptor beta (ER-beta) signaling pathway - cell viability counter screen (AID 1259382). Note: series mostly up to about 92 µM; nearly all actives have a fitted effect of over 55% in size. A digest of the protocol:
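Tox21 10K library tested in qHTS format on ER-beta-bla HEK293T cells stimulated with 1nM E2; 16 hr treatment at 37C. Same-well CellTiter-Glo luminescence served as the cell viability measure.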

The target in test [19] is Estrogen receptor (Homo sapiens) (UniProt P03372). Briefly: qHTS assay to identify small molecule agonists of the estrogen receptor alpha (ER-alpha) signaling pathway in the presence of an antagonist (AID 1259383; calls by dose curve; note: top concentration of the series differs between compounds; nearly all actives have a fitted effect of over 15% in size). A digest of the protocol:
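In VM7Luc4E2 cells, 4,000 per well, compounds at 15 concentrations were co-incubated 22hr at 37C with 10.0nM final ICI-182,780. Luminescence from the stably transfected 4×ERE-luciferase reporter was recorded 30min after ONE-Glo addition.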

Results filed as inconclusive are left out. The source made the active and inactive calls. Unless noted, calls come from the whole dose curve; as a rule, active = well fitted curve in the direction sought with a large enough effect in the repeat runs; inconclusive = weak or mixed curves; inactive = no such curve, though single readings can be large; an effect the other way counts as inactive or inconclusive.

Estrogen receptor beta (Homo sapiens), sequence (Q92731 whole entry, looked up): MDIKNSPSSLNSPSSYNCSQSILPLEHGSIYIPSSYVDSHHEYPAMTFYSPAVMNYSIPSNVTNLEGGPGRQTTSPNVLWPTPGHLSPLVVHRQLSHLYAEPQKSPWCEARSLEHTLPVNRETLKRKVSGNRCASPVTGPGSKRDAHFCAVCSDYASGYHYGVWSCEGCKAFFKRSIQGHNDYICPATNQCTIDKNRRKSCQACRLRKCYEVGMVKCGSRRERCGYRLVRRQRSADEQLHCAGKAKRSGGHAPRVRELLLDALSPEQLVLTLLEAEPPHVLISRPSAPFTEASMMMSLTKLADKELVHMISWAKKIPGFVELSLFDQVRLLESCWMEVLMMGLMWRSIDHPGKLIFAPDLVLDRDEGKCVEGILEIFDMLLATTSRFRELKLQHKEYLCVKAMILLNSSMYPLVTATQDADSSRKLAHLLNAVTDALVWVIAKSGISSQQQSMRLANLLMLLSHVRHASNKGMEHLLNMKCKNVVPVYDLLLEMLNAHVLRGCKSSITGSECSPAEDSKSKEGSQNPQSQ
Progesterone receptor (Homo sapiens), sequence (P06401 whole entry, looked up): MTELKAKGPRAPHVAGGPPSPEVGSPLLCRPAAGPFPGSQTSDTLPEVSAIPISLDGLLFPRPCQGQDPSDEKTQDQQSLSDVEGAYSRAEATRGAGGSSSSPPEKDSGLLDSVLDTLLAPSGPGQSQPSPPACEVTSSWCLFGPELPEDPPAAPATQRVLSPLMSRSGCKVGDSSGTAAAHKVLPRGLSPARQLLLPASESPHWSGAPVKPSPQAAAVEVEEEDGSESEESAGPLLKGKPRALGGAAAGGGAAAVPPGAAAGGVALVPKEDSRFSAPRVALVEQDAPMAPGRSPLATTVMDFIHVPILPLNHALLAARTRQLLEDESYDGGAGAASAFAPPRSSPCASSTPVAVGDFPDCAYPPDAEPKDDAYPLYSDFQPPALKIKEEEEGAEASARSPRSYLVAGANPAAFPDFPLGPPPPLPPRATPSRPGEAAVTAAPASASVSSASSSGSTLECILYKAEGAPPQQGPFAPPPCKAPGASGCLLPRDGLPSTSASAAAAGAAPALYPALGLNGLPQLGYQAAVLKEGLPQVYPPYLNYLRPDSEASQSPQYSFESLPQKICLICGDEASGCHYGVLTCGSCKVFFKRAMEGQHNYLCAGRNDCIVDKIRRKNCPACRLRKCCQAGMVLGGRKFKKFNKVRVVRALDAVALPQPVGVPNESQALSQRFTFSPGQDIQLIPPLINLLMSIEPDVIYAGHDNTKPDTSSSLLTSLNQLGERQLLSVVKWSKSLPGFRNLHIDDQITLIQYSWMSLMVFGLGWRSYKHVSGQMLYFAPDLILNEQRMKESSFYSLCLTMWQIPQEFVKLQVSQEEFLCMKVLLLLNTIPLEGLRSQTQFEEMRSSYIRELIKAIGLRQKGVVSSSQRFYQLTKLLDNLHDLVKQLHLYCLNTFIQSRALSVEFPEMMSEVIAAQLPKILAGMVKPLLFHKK
Thyrotropin receptor (Homo sapiens), sequence (P16473 whole entry, looked up): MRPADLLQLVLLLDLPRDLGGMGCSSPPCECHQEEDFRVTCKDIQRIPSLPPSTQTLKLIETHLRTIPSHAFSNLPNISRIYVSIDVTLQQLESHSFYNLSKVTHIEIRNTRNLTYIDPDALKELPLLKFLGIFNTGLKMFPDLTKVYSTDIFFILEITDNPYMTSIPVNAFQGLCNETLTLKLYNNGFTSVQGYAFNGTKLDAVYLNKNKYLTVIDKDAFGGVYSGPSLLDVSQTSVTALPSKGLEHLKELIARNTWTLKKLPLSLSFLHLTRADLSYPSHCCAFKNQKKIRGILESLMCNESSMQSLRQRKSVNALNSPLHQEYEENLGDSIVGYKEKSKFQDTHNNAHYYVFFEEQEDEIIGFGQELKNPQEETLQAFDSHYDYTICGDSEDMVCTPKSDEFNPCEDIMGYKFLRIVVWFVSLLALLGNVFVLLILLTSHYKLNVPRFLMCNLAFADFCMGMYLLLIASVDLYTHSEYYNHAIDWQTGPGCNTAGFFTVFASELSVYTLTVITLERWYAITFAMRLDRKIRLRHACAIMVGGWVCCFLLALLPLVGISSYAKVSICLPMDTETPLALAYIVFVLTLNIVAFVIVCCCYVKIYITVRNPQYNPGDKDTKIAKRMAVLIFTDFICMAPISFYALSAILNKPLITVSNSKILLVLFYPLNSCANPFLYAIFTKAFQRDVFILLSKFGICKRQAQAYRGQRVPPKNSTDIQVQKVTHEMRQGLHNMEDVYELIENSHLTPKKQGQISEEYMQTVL
Estrogen receptor (Homo sapiens), sequence (P03372 whole entry, looked up): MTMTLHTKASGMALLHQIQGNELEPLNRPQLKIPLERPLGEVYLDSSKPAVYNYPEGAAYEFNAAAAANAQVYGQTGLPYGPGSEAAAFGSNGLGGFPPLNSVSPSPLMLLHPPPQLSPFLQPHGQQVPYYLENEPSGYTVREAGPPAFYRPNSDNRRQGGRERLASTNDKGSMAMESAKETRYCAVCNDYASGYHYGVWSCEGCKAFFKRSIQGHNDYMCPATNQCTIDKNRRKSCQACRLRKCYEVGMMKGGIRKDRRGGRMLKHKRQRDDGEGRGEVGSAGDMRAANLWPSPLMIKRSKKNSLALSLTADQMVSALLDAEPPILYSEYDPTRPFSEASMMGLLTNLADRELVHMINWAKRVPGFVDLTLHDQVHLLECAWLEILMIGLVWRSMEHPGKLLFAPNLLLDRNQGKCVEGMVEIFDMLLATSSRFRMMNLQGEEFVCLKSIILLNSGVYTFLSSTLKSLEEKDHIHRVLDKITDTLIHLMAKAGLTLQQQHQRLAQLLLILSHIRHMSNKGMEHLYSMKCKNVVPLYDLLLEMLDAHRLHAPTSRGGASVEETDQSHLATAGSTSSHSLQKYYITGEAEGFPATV

In the case of `CN(C)[C@@H]1C(=O)C(C(=O)NCN2CCCC2)=C(O)[C@@]2(O)C(=O)C3=C(O)c4c(O)cccc4[C@@](C)(O)C3C[C@@H]12` (some centres not stated), the Potency result in test [1], in test [2], in test [3], in test [4], in [5] and in test [8] was “inactive” each time. Also, the Potency entry in [9], in test [10], in test [11], in [12] and in test [17] was “inactive” each time. For the same molecule, the result in test [6], in test [7], in test [13], in test [14], in test [15] and in test [16] was inactive.

With `CN1CC(=O)N/C1=N/C(=O)Nc1cccc(Cl)c1`, the Potency entry in test [1], in [2], in test [3], in [4], in test [5] and in [8] was “inactive” each time. Moreover, the Potency entry in [9], in test [10], in [11], in test [12] and in [17] was “inactive” in each case. For the same molecule, the result in test [6], in test [7], in test [13] and in test [15] was inactive.

Consider `CC(C)CC(C)(N)C#N` (configuration not stated), for which the Potency entry in test [1], in test [2], in [3], in test [4], in test [5] and in [8] was “inactive” in each case. The Potency result in test [9], in test [10], in test [12] and in test [17] was “inactive” each time. Besides, the outcome in [18], in test [7], in [13], in [14], in test [15] and in [16] was inactive.

`CCCCc1nc(Cl)c(CO)n1Cc1ccc(-c2ccccc2-c2nn[nH]n2)cc1`: the Potency in [1] was 0.596 µM (active). For the same molecule, the Potency result in test [2], in test [3], in test [4], in test [5], in test [8] and in test [9] was “inactive” each time. Moreover, the Potency entry in test [10], in [11] and in test [12] was “inactive” in each case. The outcome in test [13], in [14] and in [15] was inactive.

As for `O=C(O)CNC(=O)c1ccccc1`, the Potency entry in test [1], in test [2], in [3], in test [4], in [5] and in test [8] was “inactive” in each case. Further, the Potency result in [10], in test [11], in [12] and in [17] was “inactive” each time. The outcome in test [18], in test [6], in test [7], in test [13], in test [14] and in [15] was inactive.

On to `CC(C)CCCO`, for which the Potency entry in [1], in [2], in test [3], in test [4], in test [8] and in [9] was “inactive” each time. Also, the Potency result in test [10], in test [11] and in test [17] was “inactive” in each case. In addition, the call in [18], in test [19], in [6], in test [7], in test [13] and in test [14] was inactive. Moreover, the result in [15] and in test [16] was inactive.

For the molecule `O=C1NC(=O)C2CC=CCC12` (configuration not stated), the Potency result in test [1], in test [2], in test [3], in test [4], in test [5] and in [8] was “inactive” throughout. Moreover, the Potency result in test [9], in [12] and in [17] was “inactive” throughout. Further, the result in test [18], in [13] and in test [15] was inactive.

Consider `OCCc1ccccn1`, for which the Potency entry in test [1], in test [2], in test [3], in test [4], in test [5] and in [8] was “inactive” each time. In addition, the Potency entry in test [9], in [10], in [11], in [12] and in test [17] was “inactive” throughout. Moreover, the molecule was classed as inactive in test [18], in test [13], in [14], in test [15] and in test [16].

These data come from PubChem BioAssay (Tox21).
